PubChem BioAssay (NCATS)
Records with an inconclusive call do not appear. The source made the active and inactive calls. Unless noted, the call rests on the fitted dose curve; in most records, active means well fitted curve in the direction sought with a large enough effect; inconclusive means small, poorly fitted or top-dose-only effect, or another doubt; inactive means no such curve, though single readings can be large; an effect the other way counts as inactive or inconclusive.

Experiments:
[1] = AP1 Signaling Pathway (AID 357; active means well fitted curve in either direction with a large enough effect, not every such curve was filed as active;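 further: ME-180 reporter cells stimulated with EGF at its EC50 level; on the % scale 0 is the no-effect control and ±100 the full control effect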); conditions: ME-180 AP-1-bla reporter, EGF-induced, beta-lactamase ratio, 5 h; at 38 µM (top of the series)
Outline: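 AP-1-bla ME-180 cells, Opti-MEM + 0.5% dialyzed FBS, plated overnight 37 °C. Cpd titration + EC50 EGF, 5 h 37 °C. CCF4 2.5 h RT; ex 405, em 460/530 ratio → %activity, AC50.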

[2] = molecular target: Cytochrome P450 1A2 (Homo sapiens) (UniProt P05177); assay: p450-cyp1a2 (AID 410; calls by dose curve; further: potency means the concentration at half of the fitted maximal effect)
Outline: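 Luminescent demethylation readout: Luciferin-ME (100uM, equal to Km) turned over by 20nM CYP1A2 for 60 min at room temperature after NADPH regeneration addition, following 10 min compound preincubation. Normalization used 57 uM furafylline as full inhibition.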

[3] = Stat Signaling Pathway (AID 446; active means well fitted curve in either direction with a large enough effect, not every such curve was filed as active;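 further: ME-180 cervical cancer cells given 40 pM IL-6 alongside compound; SIE-controlled beta-lactamase reporter measured as 460/530 nm FRET emission ratio; on the % scale 0 is the no-effect control and ±100 the full control effect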); conditions: ME-180 (cervical carcinoma) SIE beta-lactamase reporter, IL-6 stimulated, 5 h; at 38 µM (top of the series)
Outline: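 Normalization used AC90 stimulation (300 pM IL-6) and AC90 inhibition (125 nM pan-JAK inhibitor at 40 pM IL-6). The underlying signal is SIE-driven beta-lactamase in ME-180 cells after 5 h IL-6 exposure with compound.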

[4] = molecular target: Glucocorticoid receptor (Homo sapiens) (UniProt P04150); assay: GR-GFP Redistribution (AID 450;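 active means compounds whose dose series gives a full or clear partial fitted curve of increased nuclear translocation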; further: potency means the concentration at half of the fitted maximal effect); conditions: U2OS GR-GFP nuclear translocation, laser cytometry, 2 h
[5] = molecular target: Mitogen-activated protein kinase 10 (Mus musculus) (UniProt Q61831); assay: JNK3 AlphaScreen Assay (AID 530; active means well fitted curve in either direction with a large enough effect, not every such curve was filed as active;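 further: kinase came from lysate of stimulated human HepG2 cells; signal reports phosphorylation of biotinylated GST-cJun 1-79 at Ser73 with 10 µM ATP; on the % scale 0 is the no-effect control and ±100 the full control effect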)
Outline: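 qHTS titrations with 15 min compound pre-incubation before adding ATP (10 uM final). Read-out: AlphaScreen of Ser73-phosphorylated biotin-GST-cJun using HepG2 lysate JNK3 activated by IL-1β and TNFα.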

[6] = molecular target: 3',5'-cyclic-AMP phosphodiesterase 4B (Homo sapiens) (UniProt Q07343); assay: qHTS Assay for Inhibitors of PDE-IV (AID 607; active means well fitted activation curve with a large enough effect in the main read-out, with a control signal flat, not every such curve was filed as active; further: % of control where 0% means no effect)
Outline: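 HEK293 ACTOne cells with CNG channel (1000/well), endogenous PDE4; membrane potential dye, compounds up to 22.9 uM final. Fluorescence Ex 535/Em 590; RO 20-1724 (100 uM final) as reference.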

[7] = molecular target: Guanine nucleotide-binding protein G(i) subunit alpha-1 (Homo sapiens) (UniProt P63096); assay: qHTS Assay for Inhibitors of RGS12 GoLoco Motif Activity (Green Fluorophore) (AID 879);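 further: 0% = labeled peptide with Gαi1 and full inhibition = labeled peptide alone without protein; negative values mean loss of peptide binding seen as reduced polarization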
Outline: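 A drop in FITC polarization marked displacement of the FITC-tagged RGS12 GoLoco peptide (10 nM) from Gαi1 (50 nM). Compounds were incubated 10 min at room temperature in Tris pH 7.5 buffer containing 150 mM NaCl, 0.1 mM GDP and 0.05% NP40; unlabeled peptide titration served as control.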

[8] = molecular target: Cytochrome P450 3A4 (Homo sapiens) (UniProt P08684); assay: qHTS Assay for Activators of Cytochrome P450 3A4 (AID 885); further: nearly all actives have a fitted effect of over 65% in size
Outline: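 Human CYP3A4 dealkylates Luciferin-PPXE to luciferin, which luciferase detection converts to light. Substrate was at its KM (25uM), buffer 200mM KPO4, reaction 60 min at RT.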

[9] = qHTS Assay for Identification of Small Molecule Antagonists for Thrombopoietin (TPO) Signaling Pathway (AID 918); conditions: TPO-dependent cell signaling reporter, antagonist mode; further: potency means the concentration at half of the fitted maximal effect; nearly all actives have a fitted effect of over 60% in size
Outline: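 Inhibition read as reduced luciferase luminescence after 24 h at 37 C in IL-3-deprived Ba/F3 cells carrying human TPO receptor and GPIIb-promoter reporter, stimulated with 26 pM TPO (final, its EC50) alongside compound.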

[10] = molecular target: Muscarinic acetylcholine receptor M1 (Rattus norvegicus) (UniProt P08482); assay: qHTS Assay for Antagonists of Acetylcholine Muscarinic M1 Receptor: Kinetic Measurement of Intracellular Calcium Response (AID 943);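 further: Fluo-4 calcium signal as peak divided by basal fluorescence over 4 min; nearly all actives have a fitted effect of over 75% in size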
Outline: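 Antagonism measured as reduction of carbachol-evoked (EC80, 100 nM final) calcium flux in rat M1-CHO cells after 10 min compound exposure. Fluo-4 signal read kinetically; ratio of maximal to basal fluorescence.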

[11] = molecular target: Muscarinic acetylcholine receptor M1 (Rattus norvegicus) (UniProt P08482); assay: qHTS Assay for Antagonists of Acetylcholine Muscarinic M1 Receptor: Measurement of IP-One Response (AID 944); further: nearly all actives have a fitted effect of over 75% in size
Outline: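 IP1 accumulation measured via TR-FRET between d2-IP1 and Eu-cryptate anti-IP1 antibody after carbachol (200 nM, EC80) stimulation for 30 min; rat M1-transfected CHO cells received compound 10 min before agonist.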

[12] = molecular target: Pyruvate kinase PKM (Homo sapiens) (UniProt P14618); assay: qHTS Assay for Activators of Human Muscle Pyruvate Kinase (AID 954; active means well fitted curve in the direction sought with a large enough effect, not every such curve was filed as active;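 further: 0% = uninhibited enzyme and -100% = no enzyme or full thiadiazolimine inhibition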)
Outline: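 Compound pinned into substrate mix (0.5 mM PEP, 0.1 mM ADP), then 0.1 nM PKM2 added; 1 h, RT. Stop/detection luciferase reagent added, luminescence read. Normalized to no-inhibition and no-enzyme or reference-inhibitor controls.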

[13] = molecular target: Pyruvate kinase (Leishmania mexicana) (UniProt Q27686); assay: qHTS Validation Assay for Activators of Leishmania Mexicana Pyruvate Kinase (AID 959)
Outline: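 Eight-point qHTS titrations; enzyme 0.2 nM LmPYK (E451W mutant); substrates 0.5 mM PEP, 0.1 mM ADP; 7 mM MgCl2; 1 h room temperature; PKLight luminescence normalized to neutral control.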

[14] = molecular target: Alpha-galactosidase A (Homo sapiens) (UniProt P06280); assay: Counterscreen for Glucocerebrosidase Inhibitors: qHTS Assay for Human alpha-Galactosidase at pH 4.5 (AID 992); further: 0% is about no effect
Outline: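 Steps: enzyme (2 nM final), then compound across 0.7 nM to 77 uM, then 80 uM fluorogenic galactopyranoside substrate; incubate 20 min at room temperature; quench at pH 10; measure fluorescence at 365/440 nm.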

[15] = molecular target: alpha-glucosidase (Oryza sativa, rice) (UniProt Q653V4); assay: Counterscreen for Glucocerebrosidase Inhibitors: qHTS Assay for Rice alpha-Glucosidase at pH 5.0 (AID 997);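 further: 0% = full activity with enzyme and -100% = basal without enzyme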
Outline: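 Endpoint fluorogenic assay at pH 5.0: compounds (0.7 nM to 77 uM) titrated against 4 nM rice enzyme and 400 uM 4-MU-alpha-glucoside for 20 min at room temperature; NaOH/glycine stop, read ex 365/em 440 nm, Hill-fitted AC50.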

[16] = qHTS Assay for Lipid Storage Modulators (AID 1519; calls by dose curve); conditions: Drosophila S3 cells, BODIPY lipid droplet/cell ratio, laser cytometry, cells loaded with oleic acid
Outline: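 Cells seeded at 5,000 per well were treated with compounds over a concentration series and loaded with oleic acid (400 uM, as added). Lipid droplet fluorescence (488 nm excitation, 500-530 nm channel) was read by laser-scanning cytometry and normalized to 20 uM Triacsin C.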

[17] = molecular target: DNA repair nuclease/redox regulator APEX1 (Homo sapiens) (UniProt P27695); assay: qHTS Validation Assay for Inhibitors of the Human Apurinic/apyrimidinic Endonuclease 1 (APE1) (AID 1705;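 further: TAMRA fluorescence gain over two minutes as APE1 cuts a quenched THF abasic duplex; on the % scale 0 is the no-effect control and ±100 the full control effect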)
Outline: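 Activity read as rising fluorescence (598 nm emission, 525 nm excitation) from incision of a TAMRA/BHQ-2 duplex carrying a THF abasic site (50 nM). Compound and enzyme sat 15 min at RT before substrate start; signal change between first and third 60-s reads.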

Chain of Muscarinic acetylcholine receptor M1 (Rattus norvegicus) (P08482 whole entry, looked up): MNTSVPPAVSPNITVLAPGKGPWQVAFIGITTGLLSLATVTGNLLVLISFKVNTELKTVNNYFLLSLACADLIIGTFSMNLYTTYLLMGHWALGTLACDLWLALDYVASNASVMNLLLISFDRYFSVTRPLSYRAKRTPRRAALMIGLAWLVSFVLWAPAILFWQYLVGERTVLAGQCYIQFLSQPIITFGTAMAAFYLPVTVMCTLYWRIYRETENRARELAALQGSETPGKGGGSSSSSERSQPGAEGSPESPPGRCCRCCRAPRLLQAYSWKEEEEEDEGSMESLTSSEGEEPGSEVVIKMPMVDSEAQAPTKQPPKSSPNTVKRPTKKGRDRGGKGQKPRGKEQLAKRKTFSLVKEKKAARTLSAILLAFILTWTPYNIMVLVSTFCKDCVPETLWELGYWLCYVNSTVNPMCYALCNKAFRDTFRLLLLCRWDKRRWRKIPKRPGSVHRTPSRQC
Chain of Cytochrome P450 1A2 (Homo sapiens) (P05177 whole entry, looked up): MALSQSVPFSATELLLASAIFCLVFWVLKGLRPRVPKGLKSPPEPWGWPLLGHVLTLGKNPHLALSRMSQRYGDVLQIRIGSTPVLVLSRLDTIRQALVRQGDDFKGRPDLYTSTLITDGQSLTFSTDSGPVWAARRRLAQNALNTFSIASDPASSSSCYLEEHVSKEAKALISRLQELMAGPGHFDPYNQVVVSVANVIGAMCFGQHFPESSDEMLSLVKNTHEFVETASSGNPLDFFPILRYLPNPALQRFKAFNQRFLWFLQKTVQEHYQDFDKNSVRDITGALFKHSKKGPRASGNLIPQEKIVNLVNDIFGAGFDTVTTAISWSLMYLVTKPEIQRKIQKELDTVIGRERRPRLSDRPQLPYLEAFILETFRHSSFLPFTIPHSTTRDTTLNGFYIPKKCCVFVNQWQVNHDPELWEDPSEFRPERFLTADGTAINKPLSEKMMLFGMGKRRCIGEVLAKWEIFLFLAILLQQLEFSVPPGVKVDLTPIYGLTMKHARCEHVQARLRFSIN
Chain of DNA repair nuclease/redox regulator APEX1 (Homo sapiens) (P27695 whole entry, looked up): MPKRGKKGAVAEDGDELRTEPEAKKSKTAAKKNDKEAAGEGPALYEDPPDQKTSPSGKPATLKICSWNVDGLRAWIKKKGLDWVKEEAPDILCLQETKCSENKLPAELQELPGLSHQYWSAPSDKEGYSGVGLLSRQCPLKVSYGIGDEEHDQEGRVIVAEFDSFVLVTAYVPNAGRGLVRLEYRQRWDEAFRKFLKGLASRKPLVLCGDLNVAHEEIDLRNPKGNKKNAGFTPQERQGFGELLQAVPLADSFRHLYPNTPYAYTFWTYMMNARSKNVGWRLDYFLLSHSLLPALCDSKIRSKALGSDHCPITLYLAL
Chain of Glucocorticoid receptor (Homo sapiens) (P04150 whole entry, looked up): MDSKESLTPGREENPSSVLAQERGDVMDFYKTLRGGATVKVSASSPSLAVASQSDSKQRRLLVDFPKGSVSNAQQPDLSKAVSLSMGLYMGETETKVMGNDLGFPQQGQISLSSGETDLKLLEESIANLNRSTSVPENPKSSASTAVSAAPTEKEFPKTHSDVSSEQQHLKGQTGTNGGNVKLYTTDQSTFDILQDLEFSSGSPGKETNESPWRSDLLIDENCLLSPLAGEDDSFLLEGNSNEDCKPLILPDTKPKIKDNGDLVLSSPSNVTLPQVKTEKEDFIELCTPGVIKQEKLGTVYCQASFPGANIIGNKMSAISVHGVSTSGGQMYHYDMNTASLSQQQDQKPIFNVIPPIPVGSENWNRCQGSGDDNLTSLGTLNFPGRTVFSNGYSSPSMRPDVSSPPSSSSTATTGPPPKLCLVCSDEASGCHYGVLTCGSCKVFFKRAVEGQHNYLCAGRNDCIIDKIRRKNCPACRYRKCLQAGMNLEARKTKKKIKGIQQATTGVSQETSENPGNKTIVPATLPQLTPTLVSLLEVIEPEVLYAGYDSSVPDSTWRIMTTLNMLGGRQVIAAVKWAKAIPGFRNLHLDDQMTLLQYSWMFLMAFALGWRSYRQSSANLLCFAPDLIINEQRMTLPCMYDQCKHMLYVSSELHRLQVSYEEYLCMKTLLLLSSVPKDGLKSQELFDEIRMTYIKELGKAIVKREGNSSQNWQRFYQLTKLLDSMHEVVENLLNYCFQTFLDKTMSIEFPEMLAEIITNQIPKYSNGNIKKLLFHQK
Chain of Guanine nucleotide-binding protein G(i) subunit alpha-1 (Homo sapiens) (P63096 whole entry, looked up): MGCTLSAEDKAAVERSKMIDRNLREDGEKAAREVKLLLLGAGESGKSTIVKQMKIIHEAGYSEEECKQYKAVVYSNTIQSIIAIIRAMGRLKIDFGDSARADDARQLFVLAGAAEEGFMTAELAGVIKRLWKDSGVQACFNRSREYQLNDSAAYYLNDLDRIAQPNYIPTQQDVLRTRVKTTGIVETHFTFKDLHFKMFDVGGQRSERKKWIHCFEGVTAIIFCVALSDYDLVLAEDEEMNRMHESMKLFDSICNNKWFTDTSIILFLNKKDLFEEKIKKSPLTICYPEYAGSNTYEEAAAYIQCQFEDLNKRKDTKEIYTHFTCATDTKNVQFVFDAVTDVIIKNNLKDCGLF
Chain of Cytochrome P450 3A4 (Homo sapiens) (P08684 whole entry, looked up): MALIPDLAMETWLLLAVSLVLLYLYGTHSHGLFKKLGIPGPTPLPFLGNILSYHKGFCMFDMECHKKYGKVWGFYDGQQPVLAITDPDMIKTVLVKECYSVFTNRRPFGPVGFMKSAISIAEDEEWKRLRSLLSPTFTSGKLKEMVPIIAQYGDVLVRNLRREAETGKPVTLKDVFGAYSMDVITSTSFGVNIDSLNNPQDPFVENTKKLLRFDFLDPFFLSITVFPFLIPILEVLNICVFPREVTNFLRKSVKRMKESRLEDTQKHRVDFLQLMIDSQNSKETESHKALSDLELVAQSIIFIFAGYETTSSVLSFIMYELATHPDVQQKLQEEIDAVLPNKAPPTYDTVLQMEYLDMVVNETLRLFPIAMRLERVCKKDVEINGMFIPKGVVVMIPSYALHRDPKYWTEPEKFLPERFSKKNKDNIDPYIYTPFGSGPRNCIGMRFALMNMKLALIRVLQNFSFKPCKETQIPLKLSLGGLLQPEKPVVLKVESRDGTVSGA
Chain of Pyruvate kinase (Leishmania mexicana) (Q27686 2-499 E452W): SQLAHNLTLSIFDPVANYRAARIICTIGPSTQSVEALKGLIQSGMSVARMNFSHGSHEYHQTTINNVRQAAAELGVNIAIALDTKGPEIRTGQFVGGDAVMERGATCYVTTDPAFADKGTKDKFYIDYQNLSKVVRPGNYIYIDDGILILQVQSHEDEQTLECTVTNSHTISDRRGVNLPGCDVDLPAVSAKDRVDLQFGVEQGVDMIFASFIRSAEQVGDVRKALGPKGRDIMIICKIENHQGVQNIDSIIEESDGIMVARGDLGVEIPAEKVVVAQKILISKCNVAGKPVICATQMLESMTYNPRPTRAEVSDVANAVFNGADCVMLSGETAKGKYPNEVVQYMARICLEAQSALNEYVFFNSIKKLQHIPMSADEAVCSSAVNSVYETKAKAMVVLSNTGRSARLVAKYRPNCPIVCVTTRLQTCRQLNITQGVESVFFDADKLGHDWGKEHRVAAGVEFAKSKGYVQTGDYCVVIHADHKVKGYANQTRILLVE
Chain of Pyruvate kinase PKM (Homo sapiens) (P14618 whole entry, looked up): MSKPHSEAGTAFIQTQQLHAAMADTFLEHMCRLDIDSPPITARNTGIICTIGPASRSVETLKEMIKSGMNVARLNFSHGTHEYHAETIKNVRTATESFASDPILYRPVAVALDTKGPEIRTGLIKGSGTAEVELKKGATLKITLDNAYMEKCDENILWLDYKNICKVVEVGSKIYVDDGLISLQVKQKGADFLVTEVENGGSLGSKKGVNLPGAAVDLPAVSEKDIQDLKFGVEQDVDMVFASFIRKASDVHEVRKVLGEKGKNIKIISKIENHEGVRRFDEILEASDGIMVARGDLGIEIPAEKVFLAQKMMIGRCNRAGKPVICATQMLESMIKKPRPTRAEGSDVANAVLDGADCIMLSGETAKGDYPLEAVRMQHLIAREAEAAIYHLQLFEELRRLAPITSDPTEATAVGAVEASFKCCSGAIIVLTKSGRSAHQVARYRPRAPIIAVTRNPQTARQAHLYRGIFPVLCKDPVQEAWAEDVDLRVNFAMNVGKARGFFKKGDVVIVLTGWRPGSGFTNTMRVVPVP
Chain of Alpha-galactosidase A (Homo sapiens) (P06280 whole entry, looked up): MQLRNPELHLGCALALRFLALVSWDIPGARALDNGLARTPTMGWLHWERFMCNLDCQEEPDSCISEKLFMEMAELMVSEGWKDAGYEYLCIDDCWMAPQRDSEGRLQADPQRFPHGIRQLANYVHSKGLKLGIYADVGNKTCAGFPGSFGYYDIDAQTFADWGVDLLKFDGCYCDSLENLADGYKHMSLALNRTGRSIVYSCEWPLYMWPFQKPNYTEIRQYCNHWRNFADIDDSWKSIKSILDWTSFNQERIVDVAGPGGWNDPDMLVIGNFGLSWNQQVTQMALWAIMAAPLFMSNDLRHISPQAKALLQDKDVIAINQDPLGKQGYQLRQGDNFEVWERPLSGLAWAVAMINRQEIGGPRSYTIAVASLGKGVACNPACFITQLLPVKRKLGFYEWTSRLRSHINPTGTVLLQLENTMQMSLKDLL

S=C(Nc1ccccc1)Nc1nccs1
-14.9%: max response ([16]; measured here: lipid channel max response)
inactive: activity change, negative = inhibition [1] -16.9% | activity, negative = inhibition [3] 11.6% | Potency [4] > 46 µM | Potency [5] | Potency [6] | outcome [7] | Potency [8] | Potency [10] | Potency [11] | outcome [12] | Potency [13] | outcome [14] | outcome [15] | activity change, negative = inhibition ([16]; at 57.5 µM (top of the series)) -0.0683% | Potency [17]
active: Potency [2] 0.794 µM | Potency [9] 20 µM
-12.9%: max response ([16]; measured here: cell count channel max response)
